Data as given in PubChem BioAssay.
Values joined by “and” are separate entries in the source; they are usually repeats but may differ in a detail not shown here. Equal values may be shown once. A number with no mark means an inactive call. Active and inactive are the calls of the source. Unless noted, no stated cut-off is given here; in the data, active means inhibition above about 42%; inactive means the rest.

How the values were obtained:
[1] = target: Nuclear receptor coactivator 3 (Homo sapiens) (UniProt Q9Y6Q9); test: NCOA3 GAL4-fusion reporter inhibition – cell-based, luminescence, quadruplicate, confirmation (AID 588792;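 active means mean inhibition over 43.08%, the solvent-only control mean plus 3 SD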;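 further: 0% = DMSO treated cells and 100% = gossypol at 36 µM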); settings: HEK293 GAL4-SRC3 luciferase reporter, at 3.6 µM, hits give high values
Chain of Nuclear receptor coactivator 3 (Homo sapiens) (Q9Y6Q9 whole entry, looked up, the tested form may be a part): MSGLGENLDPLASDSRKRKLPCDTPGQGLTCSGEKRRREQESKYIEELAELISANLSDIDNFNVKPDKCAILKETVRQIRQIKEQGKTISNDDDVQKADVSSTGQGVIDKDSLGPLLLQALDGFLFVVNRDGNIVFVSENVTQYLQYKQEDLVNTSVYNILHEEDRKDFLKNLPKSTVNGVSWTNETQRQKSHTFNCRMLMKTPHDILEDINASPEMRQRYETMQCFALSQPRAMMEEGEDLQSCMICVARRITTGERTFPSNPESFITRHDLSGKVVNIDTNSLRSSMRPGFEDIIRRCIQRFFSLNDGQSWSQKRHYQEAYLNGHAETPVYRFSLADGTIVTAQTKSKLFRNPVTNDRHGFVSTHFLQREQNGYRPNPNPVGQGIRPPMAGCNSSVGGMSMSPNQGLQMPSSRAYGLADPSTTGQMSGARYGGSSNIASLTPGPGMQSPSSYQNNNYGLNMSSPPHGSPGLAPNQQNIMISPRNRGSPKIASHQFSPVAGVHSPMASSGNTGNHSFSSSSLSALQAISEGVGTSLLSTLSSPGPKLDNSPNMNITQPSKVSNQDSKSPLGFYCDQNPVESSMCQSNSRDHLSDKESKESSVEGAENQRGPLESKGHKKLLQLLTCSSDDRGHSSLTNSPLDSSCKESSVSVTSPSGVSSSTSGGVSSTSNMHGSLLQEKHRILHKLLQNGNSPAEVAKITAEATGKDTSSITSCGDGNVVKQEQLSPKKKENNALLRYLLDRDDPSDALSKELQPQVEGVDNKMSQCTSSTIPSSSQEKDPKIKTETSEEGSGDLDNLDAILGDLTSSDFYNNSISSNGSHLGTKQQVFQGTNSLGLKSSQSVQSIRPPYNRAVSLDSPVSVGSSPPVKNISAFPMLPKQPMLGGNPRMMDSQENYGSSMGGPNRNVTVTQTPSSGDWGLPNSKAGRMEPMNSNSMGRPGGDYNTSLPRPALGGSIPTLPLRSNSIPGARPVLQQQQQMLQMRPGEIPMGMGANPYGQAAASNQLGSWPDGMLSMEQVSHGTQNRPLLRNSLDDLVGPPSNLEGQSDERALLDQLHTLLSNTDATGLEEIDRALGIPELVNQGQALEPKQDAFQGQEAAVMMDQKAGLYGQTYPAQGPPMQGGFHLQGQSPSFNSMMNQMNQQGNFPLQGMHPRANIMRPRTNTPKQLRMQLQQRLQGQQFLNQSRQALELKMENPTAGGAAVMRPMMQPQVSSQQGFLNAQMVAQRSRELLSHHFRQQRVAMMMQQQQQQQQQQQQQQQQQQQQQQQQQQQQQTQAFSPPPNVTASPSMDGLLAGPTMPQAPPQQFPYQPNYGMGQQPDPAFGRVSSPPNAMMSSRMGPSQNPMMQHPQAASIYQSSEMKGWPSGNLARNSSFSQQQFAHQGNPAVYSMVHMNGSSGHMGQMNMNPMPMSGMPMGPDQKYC

[2] = system: transactivating tegument protein VP16 (Human herpesvirus 1), Gal4-VP16 luciferase reporter; test: repression of VP16-driven luciferase reporter – cell-based, luminescence, high throughput, counter-screen for SRC3 inhibitor project (AID 588794; in the data active means inhibition above about 30%); settings: mammalian cells, at 3.6 µM, hits give high values
[3] = target: Nuclear receptor coactivator 1 (Homo sapiens) (UniProt Q15788); test: NCOA1 GAL4-fusion reporter inhibition – cell-based, luminescence, quadruplicate, confirmation (AID 588820;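 active means mean inhibition above 46.68%, the untreated control wells mean plus 3 SD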;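 further: 0% = DMSO wells and 100% = gossypol 36 µM treated wells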); settings: HEK293 GAL4-SRC1 luciferase reporter, at 3.6 µM, hits give high values
Chain of Nuclear receptor coactivator 1 (Homo sapiens) (Q15788 whole entry, looked up, the tested form may be a part): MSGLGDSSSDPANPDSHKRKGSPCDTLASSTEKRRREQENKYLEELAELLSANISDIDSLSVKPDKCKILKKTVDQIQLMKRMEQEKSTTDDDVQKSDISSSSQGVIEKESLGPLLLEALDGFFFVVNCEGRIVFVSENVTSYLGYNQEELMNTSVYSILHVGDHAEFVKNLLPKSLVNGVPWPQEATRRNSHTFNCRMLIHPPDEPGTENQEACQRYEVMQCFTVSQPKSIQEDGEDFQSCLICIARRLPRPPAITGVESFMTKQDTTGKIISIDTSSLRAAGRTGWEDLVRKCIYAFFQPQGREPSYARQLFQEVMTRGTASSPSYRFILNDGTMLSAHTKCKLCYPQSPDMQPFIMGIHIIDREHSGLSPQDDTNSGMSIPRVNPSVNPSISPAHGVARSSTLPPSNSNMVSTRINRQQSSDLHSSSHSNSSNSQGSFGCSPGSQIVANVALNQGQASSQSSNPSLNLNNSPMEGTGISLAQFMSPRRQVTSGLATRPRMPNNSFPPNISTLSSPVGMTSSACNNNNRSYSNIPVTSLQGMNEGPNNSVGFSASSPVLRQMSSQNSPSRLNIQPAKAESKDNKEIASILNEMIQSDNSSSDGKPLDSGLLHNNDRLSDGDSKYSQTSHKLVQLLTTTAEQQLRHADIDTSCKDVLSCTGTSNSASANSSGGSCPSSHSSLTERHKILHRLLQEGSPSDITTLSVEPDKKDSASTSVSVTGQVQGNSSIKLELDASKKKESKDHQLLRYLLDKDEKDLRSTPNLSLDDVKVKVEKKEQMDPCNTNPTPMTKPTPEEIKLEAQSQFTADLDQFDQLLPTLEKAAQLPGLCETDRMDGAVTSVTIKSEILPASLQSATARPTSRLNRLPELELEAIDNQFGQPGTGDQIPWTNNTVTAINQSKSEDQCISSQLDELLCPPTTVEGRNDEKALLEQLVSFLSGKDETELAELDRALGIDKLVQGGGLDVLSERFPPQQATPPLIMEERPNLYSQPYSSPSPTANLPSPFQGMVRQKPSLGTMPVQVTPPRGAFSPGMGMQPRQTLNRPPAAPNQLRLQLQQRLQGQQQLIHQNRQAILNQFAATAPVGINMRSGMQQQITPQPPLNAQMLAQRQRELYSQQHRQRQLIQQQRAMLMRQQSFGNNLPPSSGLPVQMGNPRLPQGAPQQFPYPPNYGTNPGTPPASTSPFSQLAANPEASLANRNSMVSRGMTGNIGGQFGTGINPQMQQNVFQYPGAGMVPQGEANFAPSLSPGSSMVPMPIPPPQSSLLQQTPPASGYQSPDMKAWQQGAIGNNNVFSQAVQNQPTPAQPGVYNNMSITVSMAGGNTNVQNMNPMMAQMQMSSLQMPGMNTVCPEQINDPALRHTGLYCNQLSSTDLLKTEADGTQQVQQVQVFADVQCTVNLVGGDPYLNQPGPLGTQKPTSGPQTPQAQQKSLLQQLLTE

[4] = repression of VP16-driven luciferase reporter – cell-based, luminescence, high throughput, counter-screen for SRC1 inhibitor project (AID 588824; in the data active means inhibition above about 25%); settings: cell-based VP16 transactivation luciferase luminescence; at 3.6 µM; hits give high values
[5] = StAR promoter reporter inhibitors, counter-screen for LRH-1 inverse agonist project, cell-based, luminescence, high throughput (AID 651611; in the data active means inhibition above about 28%); settings: StAR promoter luciferase reporter counterscreen, at 3.6 µM, hits give high values
[6] = target: Nuclear receptor subfamily 5 group A member 2 (Homo sapiens) (UniProt O00482); test: NR5A2 activity suppression in reporter cells – cell-based, luminescence, confirmation (AID 651613); settings: cell-based LRH-1 luciferase reporter, inverse agonism; at 3.6 µM; hits give high values;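 further: HEK293T cells co-transfected with LRH-1 and StAR promoter luciferase reporter; 0% = vehicle wells and 100% = parental cells lacking receptor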
Chain of Nuclear receptor subfamily 5 group A member 2 (Homo sapiens) (O00482 whole entry, looked up): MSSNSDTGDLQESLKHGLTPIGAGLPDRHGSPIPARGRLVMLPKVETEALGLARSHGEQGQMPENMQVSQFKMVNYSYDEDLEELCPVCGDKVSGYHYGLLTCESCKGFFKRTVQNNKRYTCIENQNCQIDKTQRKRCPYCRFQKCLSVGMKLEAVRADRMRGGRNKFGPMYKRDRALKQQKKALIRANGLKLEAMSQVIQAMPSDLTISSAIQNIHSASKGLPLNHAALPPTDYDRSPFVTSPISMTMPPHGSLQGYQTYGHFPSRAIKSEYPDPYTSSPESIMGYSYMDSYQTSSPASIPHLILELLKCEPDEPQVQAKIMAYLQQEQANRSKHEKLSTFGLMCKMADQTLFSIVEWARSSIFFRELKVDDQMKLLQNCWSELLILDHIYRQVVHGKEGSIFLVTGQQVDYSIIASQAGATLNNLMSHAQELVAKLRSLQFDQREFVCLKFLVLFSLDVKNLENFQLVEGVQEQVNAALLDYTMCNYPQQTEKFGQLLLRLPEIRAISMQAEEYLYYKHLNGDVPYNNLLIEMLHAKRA

[7] = target: Steroidogenic factor 1 (Homo sapiens) (UniProt Q13285); test: inverse agonism at SF1 nuclear receptor – cell-based, luminescence, high throughput, counter-screen for LRH-1 inverse agonist project (AID 651614; in the data active means inhibition above about 44%;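 further: cells cotransfected with StAR promoter reporter and SF1 expression vector; 0% = vehicle on cells with receptor and 100% = vehicle on cells lacking receptor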); settings: cell-based SF1 luciferase reporter, at 3.6 µM, hits give high values
[8] = compounds suppressing VP16-driven luciferase signal – cell-based, luminescence, high throughput, counter-screen for LRH-1 inverse agonist project (AID 651615; in the data active means inhibition above about 33%); settings: Gal4-VP16 luciferase reporter cells, at 3.6 µM, hits give high values
[9] = system: transactivating tegument protein VP16 (Human herpesvirus 1); test: compounds suppressing VP16-driven luciferase signal – cell-based, luminescence, single concentration, counter-screen for SRC2 inhibitor project (AID 652007; in the data active means inhibition above about 36%); settings: cell-based VP16 transactivation luciferase reporter, at 8.9 µM, hits give high values
[10] = target: Nuclear receptor coactivator 2 (Homo sapiens) (UniProt Q15596); test: inhibition of GAL4-SRC2 driven luciferase expression – cell-based, luminescence, HEK293, triplicate, confirmation (AID 652008;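 active means mean inhibition above 46.5%, the solvent-only control mean plus 3 SD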;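 further: 0% = DMSO-treated cells and 100% = Gossypol at 36 µM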); settings: HEK293 GAL4-SRC2 luciferase reporter, at 8.9 µM, hits give high values
Chain of Nuclear receptor coactivator 2 (Homo sapiens) (Q15596 whole entry, looked up, the tested form may be a part): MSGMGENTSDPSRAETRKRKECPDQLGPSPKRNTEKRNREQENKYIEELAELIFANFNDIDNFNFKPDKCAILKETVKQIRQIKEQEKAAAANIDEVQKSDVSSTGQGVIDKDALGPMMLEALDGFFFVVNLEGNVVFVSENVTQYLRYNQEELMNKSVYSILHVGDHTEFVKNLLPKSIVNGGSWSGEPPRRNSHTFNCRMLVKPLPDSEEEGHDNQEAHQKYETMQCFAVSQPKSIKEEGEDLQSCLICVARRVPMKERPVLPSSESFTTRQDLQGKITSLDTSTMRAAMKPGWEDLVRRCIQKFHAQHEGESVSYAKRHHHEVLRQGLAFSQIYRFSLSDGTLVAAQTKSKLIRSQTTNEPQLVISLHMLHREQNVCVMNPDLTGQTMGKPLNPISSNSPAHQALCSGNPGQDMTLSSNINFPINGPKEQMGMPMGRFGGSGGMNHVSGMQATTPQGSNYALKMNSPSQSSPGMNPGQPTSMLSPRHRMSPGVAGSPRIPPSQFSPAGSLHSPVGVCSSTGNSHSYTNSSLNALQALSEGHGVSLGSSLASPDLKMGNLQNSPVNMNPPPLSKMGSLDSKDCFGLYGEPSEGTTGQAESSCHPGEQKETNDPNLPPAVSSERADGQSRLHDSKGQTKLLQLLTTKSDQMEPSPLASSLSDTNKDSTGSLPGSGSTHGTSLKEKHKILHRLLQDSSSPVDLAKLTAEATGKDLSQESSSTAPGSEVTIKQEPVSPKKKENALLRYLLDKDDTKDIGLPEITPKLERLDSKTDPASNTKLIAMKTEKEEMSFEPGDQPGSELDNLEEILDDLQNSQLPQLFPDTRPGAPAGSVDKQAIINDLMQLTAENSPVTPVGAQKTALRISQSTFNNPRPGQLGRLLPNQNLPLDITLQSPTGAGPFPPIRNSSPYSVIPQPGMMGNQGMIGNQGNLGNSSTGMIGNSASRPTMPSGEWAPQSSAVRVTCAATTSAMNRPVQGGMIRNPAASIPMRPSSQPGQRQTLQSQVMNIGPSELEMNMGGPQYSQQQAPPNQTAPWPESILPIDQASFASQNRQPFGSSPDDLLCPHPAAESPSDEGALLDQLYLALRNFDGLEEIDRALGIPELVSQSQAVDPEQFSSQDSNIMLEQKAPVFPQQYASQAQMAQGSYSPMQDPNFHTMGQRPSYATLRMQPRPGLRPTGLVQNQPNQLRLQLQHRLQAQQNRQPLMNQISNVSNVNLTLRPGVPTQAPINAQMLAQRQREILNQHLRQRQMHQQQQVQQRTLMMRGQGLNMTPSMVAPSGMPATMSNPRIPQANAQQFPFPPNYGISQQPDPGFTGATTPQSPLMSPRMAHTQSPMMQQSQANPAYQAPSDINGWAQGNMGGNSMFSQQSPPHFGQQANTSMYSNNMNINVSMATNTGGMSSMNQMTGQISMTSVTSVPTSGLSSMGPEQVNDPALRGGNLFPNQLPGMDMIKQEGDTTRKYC

Compound | inhibition [1] | inhibition [2] | inhibition [3] | inhibition [4] | inhibition [5] | inhibition [6] | inhibition [7] | inhibition [8] | inhibition [9] | inhibition [10]
COC(=O)C12OCC34C(CC5C(C)=C(O)C(=O)CC5(C)C3C(O)C1O)OC(=O)C(OC(=O)/C=C(\C)C(C)C)C24 (centres undefined) | 99% (active) | 97.6% (active) | 98.1% (active) | 97.7% (active) | 96.7% (active) | 110% (active) | 98.9% (active) | 97.9% (active) | – | –
CC1CC(C)CC(C)C(O)C(C#N)=CC=CCC(C2CCCC2C(=O)O)OC(=O)CC(O)C(C)C1 (centres undefined) | 97.5% (active) | 95.6% (active) | 89.6% (active) | 94.4% (active) | 95.8% (active) | 110% (active) | 97.9% (active) | 98.7% (active) | 78.4% (active) | 78.7% (active)
O=c1[nH]c(O)c(N=Nc2ccc3c(c2)OCCO3)c(=O)[nH]1 | 53.3% (active) | 25.7% | 6.27% | -1.38% | 22.6% | 9.98% | 42.1% | 9.89% | 33.9% | 63.6% (active)
CC12CCC(O)CC1CCC1C2CCC2(C)C(C3=CC(=O)OC3)CCC12O (centres undefined) | 97.6% (active) | 87.9% (active) | 70.6% (active) | 87.4% (active) | 95.7% (active) | 110% (active) | 98.2% (active) | 89% (active) | 58.5% (active) | 23.6%
CCC(C)C(NC(=O)CCCNC(=O)CCC(=O)OC1O[C@H]2OC3(C)CC[C@H]4[C@H](C)CCC(C1C)C24OO3)C(=O)O (some centres undefined) | 52.4% (active) | 77.5% (active) | 45% | 76.4% (active) | 71.9% (active) | 101% (active) | 89.8% (active) | 82.9% (active) | – | –
C[C@H]1O[C@@H](OC2CC[C@]3(C=O)[C@H]4CC[C@]5(C)[C@@H](C6=CC(=O)OC6)CC[C@]5(O)[C@@H]4CC[C@]3(O)C2)CC2OC(C)(C)OC21 (some centres undefined) | 94.5% (active) | 85.3% (active) | 65.8% (active) | 83.1% (active) | 97.6% (active) | 111% (active) | 99.5% (active) | 93.3% (active) | – | –
CC(=O)OCC12CC(OC(=O)CC(C)C)C(C)=CC1OC1C(O)C(OC(C)=O)C2(C)C12CO2 (centres undefined) | 95.1% (active) | 91.9% (active) | 88.5% (active) | 88.9% (active) | 97% (active) | 110% (active) | 98.3% (active) | 97.8% (active) | 79.1% (active) | 75.4% (active)
CC(=O)OC[C@]12CCC(C)=C[C@H]1O[C@@H]1[C@H](O)[C@@H](OC(C)=O)[C@@]2(C)[C@]12CO2 | 98.8% (active) | 97.9% (active) | 98% (active) | 97.8% (active) | 96% (active) | 109% (active) | 98% (active) | 97.1% (active) | 78.3% (active) | 73% (active)
CN(C)c1ccc(/C=C/c2cc[n+](C)c3ccccc23)cc1 | 55.9% (active) and 45.3% (active) | 74% (active) and 71.3% (active) | 40.2% and 45.5% | 77.9% (active) and 78.6% (active) | 72.7% (active) and 74.2% (active) | 102% (active) and 107% (active) | 86.9% (active) and 89.7% (active) | 82% (active) and 84% (active) | – | –
CC(C)(C)c1cc(C=C(C#N)C#N)cc(C(C)(C)C)c1O | 64.3% (active) | 82.4% (active) | 0.93% | 81% (active) | 80.2% (active) | 102% (active) | 91.4% (active) | 88.2% (active) | – | –
O=C1NC2C(=CC(O)C(O)C2O)c2cc3c(cc21)OCO3 (centres undefined) | 97.1% (active) | 96.6% (active) | 88.5% (active) | 96.3% (active) | 94% (active) | 109% (active) | 96.7% (active) | 95.6% (active) | 73.8% (active) | 76.2% (active)
CC(=O)OC1C(=O)OCC23CCC4(C)OC4C2OC2CC(OC(=O)C=CC=CC(=O)OCCC1C)C3(C)C21CO1 (centres undefined) | 98.1% (active) | 96.5% (active) | 96.7% (active) | 96.3% (active) | 96.8% (active) | 110% (active) | 98.6% (active) | 95.3% (active) | – | –
CC[C@@H](O)C[C@H]1CCC[C@@]2(C[C@@H]3OC(=O)/C=C/[C@@](C)(O)[C@@H](O)[C@H](C)[C@@H](O)[C@H](OC4CCC(N(C)C)C(C)O4)[C@@H](O)[C@](C)(O)CCCCC/C=C/[C@@H]4CC(C)(C)O[C@@]4(O)C[C@H](O2)[C@H]3C)O1 (some centres undefined) | 76.5% (active) | 85.9% (active) | 62.5% (active) | 85% (active) | 79.8% (active) | 105% (active) | 94% (active) | 87.9% (active) | – | –
CC[n+]1c(-c2ccccc2)c2cc(N)ccc2c2ccc(N)cc21 | -43.8% | 52.4% (active) | 40.9% | 41.4% (active) | 68.7% (active) | 92.5% (active) | 77.7% (active) | 84.8% (active) | – | –
C=CCn1c(O)c(C(C)=NCc2cc(OC)cc(OC)c2)c(=O)[nH]c1=O | 49.6% (active) | 28.2% | 43% | 24.5% | 42.4% (active) | 66.4% (active) | 57.7% (active) | 43.6% (active) | – | –
CN(C)c1ccc(-[n+]2c(-c3ccccc3)cc(-c3ccccc3)cc2-c2ccccc2)cc1 | 84.6% (active) | 86.2% (active) | 52.3% (active) | 83.5% (active) | 79.2% (active) | 107% (active) | 91.6% (active) | 92% (active) | – | –
c1ccc(-c2cc(-c3ccccc3)[n+](-c3ccccc3)c(-c3ccccc3)c2)cc1 | 61.7% (active) | 75.9% (active) | 49.1% (active) | 81.6% (active) | 69.6% (active) | 104% (active) | 81.3% (active) | 89.4% (active) | – | –
CC[C@@]1(O)C(=O)OCc2c1cc1n(c2=O)Cc2cc3c(NC(=O)CN)cccc3nc2-1 | 61.8% (active) | 9.37% | 55.3% (active) | -2.11% | 42.7% (active) | 70% (active) | 59.3% (active) | 9.93% | – | –
CCC1(OC(=O)CN)C(=O)OCc2c1cc1n(c2=O)Cc2cc3ccccc3nc2-1 (centres undefined) | 94.9% (active) | 82.8% (active) | 56.9% (active) | 77.3% (active) | 84% (active) | 103% (active) | 90.9% (active) | 82% (active) | – | –
